# According to PubChem BioAssay (NCI):
# About 79,000 compounds went through this panel and 15% of them were active in at least one assay; those are over-represented in the sample as a whole. Active and inactive are the calls of the source. No stated cut-off is given here; in the data, active means growth inhibition above about 70%; inactive means the rest.
# What was measured:
# [1] = NCI Yeast Anticancer Drug Screen. Data for the rad50 strain (AID 155);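 further: 0% = growth of vehicle-only cultures of the same strain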; conditions: S. cerevisiae rad50 strain growth inhibition, stronger effect = higher value
# Procedure, shortened: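 A DNA repair-deficient yeast mutant serves as the test organism; compound-induced growth inhibition is calculated against vehicle-treated cells.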
# [2] = NCI Yeast Anticancer Drug Screen. Data for the mec2-1 strain (AID 157); conditions: S. cerevisiae mec2-1 strain, stronger effect = higher value
# Procedure, shortened: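 Mutant yeast (mec2-1) grown with compound; growth inhibition relative to vehicle control reported.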
# [3] = NCI Yeast Anticancer Drug Screen. Data for the sgs1 mgt1 strain (AID 161);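 further: 0% = growth of cultures given vehicle only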; conditions: S. cerevisiae sgs1 mgt1 strain, stronger effect = higher value
# Procedure, shortened: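 This yeast growth screen uses a strain with defined DNA-repair lesions; compound-treated growth is compared with vehicle-treated growth.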
# [4] = NCI Yeast Anticancer Drug Screen. Data for the cln2 rad14 strain (AID 165);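 further: 0% = growth equal to vehicle treated cultures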; conditions: S. cerevisiae cln2 rad14 strain, stronger effect = higher value
# Procedure, shortened: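 Readout is yeast growth inhibition versus vehicle-treated controls, using a strain with cln2 and rad14 alterations exposed to compound.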
# [5] = NCI Yeast Anticancer Drug Screen. Data for the bub3 strain (AID 167); conditions: S. cerevisiae bub3 mutant strain, stronger effect = higher value
# Procedure, shortened: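 Inhibition values come from growth of compound-treated mutant yeast normalised to vehicle-treated controls.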
# [6] = NCI Yeast Anticancer Drug Screen. Data for the mlh1 rad18 strain (AID 175); conditions: S. cerevisiae mlh1 rad18 strain growth inhibition, stronger effect = higher value
# Procedure, shortened: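 Genetically defined yeast (DNA repair-deficient) exposed to compounds; growth inhibition determined relative to vehicle.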
# [7] = at 5.0 µM (retest, dose inferred, filed as 0.5)
# [8] = at 50.0 µM (retest, dose inferred, filed as 5.0)
Compound,"growth inhibition [1, 7]","growth inhibition [1, 8]",growth inhibition ([1]; at 50.0 µM),"growth inhibition [2, 7]","growth inhibition [2, 8]",growth inhibition ([2]; at 50.0 µM),"growth inhibition [3, 7]","growth inhibition [3, 8]",growth inhibition ([3]; at 50.0 µM),"growth inhibition [4, 7]","growth inhibition [4, 8]",growth inhibition ([4]; at 50.0 µM),"growth inhibition [5, 7]","growth inhibition [5, 8]",growth inhibition ([5]; at 50.0 µM),"growth inhibition [6, 7]","growth inhibition [6, 8]",growth inhibition ([6]; at 50.0 µM)
COP(=O)(OC)/C(=C/c1cn(C(c2ccccc2)(c2ccccc2)c2ccccc2)cn1)NC=O,5% (inactive),16% (inactive),2.1% (inactive),2% (inactive),-5% (inactive),60.7% (inactive),-4% (inactive),41% (inactive),79.9% (active),1% (inactive),14% (inactive),0.6% (inactive),0% (inactive),9% (inactive),-1.7% (inactive),-12% (inactive),40% (inactive),39.2% (inactive)
Cc1cc(Cl)ccc1Nc1sc(C(=O)c2cc3cc(Cl)ccc3o2)c(N)c1C#N,16% (inactive),53% (inactive),23.7% (inactive),-3% (inactive),48% (inactive),45.5% (inactive),8% (inactive),65% (inactive),45% (inactive),6% (inactive),84% (active),83% (active),13% (inactive),55% (inactive),50.1% (inactive),-7% (inactive),66% (inactive),36.5% (inactive)
CCCC/C=C1\CCC(CN2CCCCC2)C1=O (stereo unspecified),44% (inactive),70% (active),89.2% (active),40% (inactive),60% (inactive),69.8% (inactive),75% (active),96% (active),85.3% (active),59% (inactive),75% (active),77.2% (active),84% (active),98% (active),67.2% (inactive),56% (inactive),83% (active),88% (active)
COc1ccc(N2C(=O)C(=O)N(c3ccccc3[N+](=O)[O-])C2=S)cc1,16% (inactive),99% (active),86.3% (active),-10% (inactive),96% (active),90% (active),7% (inactive),98% (active),86.2% (active),16% (inactive),94% (active),72.2% (active),7% (inactive),98% (active),78.2% (active),3% (inactive),98% (active),83.9% (active)
COc1ccccc1C(=O)c1c(C(=O)O)ccc2ccccc12,-2% (inactive),-17% (inactive),3.8% (inactive),-6% (inactive),-28% (inactive),6.9% (inactive),-3% (inactive),-25% (inactive),7.75% (inactive),-17% (inactive),-3% (inactive),27.6% (inactive),-10% (inactive),-5% (inactive),13.7% (inactive),-4% (inactive),-1% (inactive),48.6% (inactive)
c1ccc2cc3c(ccc4cccc[n+]43)cc2c1,17% (inactive),28% (inactive),34.3% (inactive),20% (inactive),52% (inactive),18% (inactive),23% (inactive),53% (inactive),35.6% (inactive),30% (inactive),29% (inactive),71.5% (active),-4% (inactive),8% (inactive),27.7% (inactive),10% (inactive),45% (inactive),29.9% (inactive)
N/N=C(/N)SCCCCCCCCCCS/C(N)=N/N,-6% (inactive),5% (inactive),21.4% (inactive),-4% (inactive),78% (active),48.5% (inactive),-35% (inactive),76% (active),82.3% (active),-10% (inactive),-28% (inactive),51.9% (inactive),-6% (inactive),7% (inactive),15.2% (inactive),-8% (inactive),39% (inactive),79.8% (active)
CN(C)/C(N)=N\c1nc2ccc(Cl)cc2s1,-13% (inactive),15% (inactive),10.9% (inactive),-4% (inactive),-17% (inactive),11.4% (inactive),-17% (inactive),4% (inactive),8.3% (inactive),-20% (inactive),-10% (inactive),15.9% (inactive),-1% (inactive),12% (inactive),-11.1% (inactive),-3% (inactive),48% (inactive),9.05% (inactive)
O=C(CCCl)Nc1cc2ccccc2oc1=O,-19% (inactive),-19% (inactive),-8.5% (inactive),-2% (inactive),-17% (inactive),15.9% (inactive),-10% (inactive),23% (inactive),6.65% (inactive),1% (inactive),13% (inactive),0.55% (inactive),-4% (inactive),-10% (inactive),-1.1% (inactive),-16% (inactive),19% (inactive),-2.15% (inactive)
CC/C(C)=C1\CCC(CN2CCOCC2)C1=O (stereo unspecified),24% (inactive),61% (inactive),79% (active),20% (inactive),77% (active),72% (active),24% (inactive),70% (active),66.3% (inactive),31% (inactive),45% (inactive),48.8% (inactive),31% (inactive),94% (active),62.9% (inactive),14% (inactive),90% (active),79.2% (active)
O=[N+]([O-])c1ccccc1C1CN=NN1c1ccccc1 (stereo unspecified),-9% (inactive),47% (inactive),-0.9% (inactive),-2% (inactive),25% (inactive),17.9% (inactive),-1% (inactive),33% (inactive),38.2% (inactive),-14% (inactive),32% (inactive),-11.3% (inactive),-3% (inactive),61% (inactive),85.5% (active),0% (inactive),37% (inactive),24.9% (inactive)
CCOC(=O)c1cnc2ccc(C3CCCCC3)cc2c1Nc1ccc2c(c1)OCO2,-15% (inactive),91% (active),11.1% (inactive),-4% (inactive),95% (active),-8.35% (inactive),-23% (inactive),96% (active),5.15% (inactive),-9% (inactive),92% (active),-12.8% (inactive),3% (inactive),93% (active),-7.25% (inactive),-3% (inactive),93% (active),25.4% (inactive)
CCOC(=O)C(/C=N\C(=S)Nc1c(CC)cccc1C(C)(C)C)=C(/O)c1ccccc1,7% (inactive),61% (inactive),51.5% (inactive),0% (inactive),46% (inactive),49% (inactive),17% (inactive),35% (inactive),64.5% (inactive),-13% (inactive),43% (inactive),67.2% (inactive),-8% (inactive),73% (active),55.6% (inactive),4% (inactive),48% (inactive),63% (inactive)
O=C1/C(=C/c2ccccc2)CCC/C1=C\c1ccc(O)c(CN2CCCCC2)c1,25% (inactive),42% (inactive),-4.05% (inactive),16% (inactive),27% (inactive),1.95% (inactive),26% (inactive),47% (inactive),88.8% (active),18% (inactive),12% (inactive),74.9% (active),21% (inactive),32% (inactive),82.2% (active),25% (inactive),44% (inactive),90.8% (active)
CCC(CO)Nc1nc2cc(Cl)ccc2c2ccc(Cl)cc12 (stereo unspecified),19% (inactive),98% (active),93.6% (active),2% (inactive),99% (active),94.8% (active),24% (inactive),97% (active),95.6% (active),-4% (inactive),97% (active),89.8% (active),11% (inactive),97% (active),95.5% (active),20% (inactive),96% (active),94% (active)
O=C(CC(O)(CC(=O)OCc1ccccc1)C(=O)OCc1ccccc1)OCc1ccccc1,-3% (inactive),-23% (inactive),99.2% (active),-2% (inactive),-27% (inactive),99.5% (active),-4% (inactive),-22% (inactive),99.1% (active),11% (inactive),-10% (inactive),98.2% (active),-1% (inactive),-34% (inactive),99.4% (active),3% (inactive),-9% (inactive),99% (active)
CC(=O)N=C1N(/C=C2\C(=O)Oc3ccccc3C2=O)C(=O)/C(=C/c2ccc(Cl)cc2Cl)N1C,1% (inactive),92% (active),91.8% (active),11% (inactive),96% (active),95% (active),7% (inactive),90% (active),94.2% (active),-3% (inactive),91% (active),89.8% (active),23% (inactive),87% (active),93.4% (active),-4% (inactive),91% (active),91.6% (active)
